Laboratory results from PubChem BioAssay AID1159580 (chemical genetic matrix, 2015).
Several values for one entry are separate records, joined by “and”; a condition that tells them apart may be missing. Equal values may be shown once. About 2,000 (36%) of roughly 5,500 compounds were called active. About 18% were inconclusive and are not listed. No stated cut-off is given here; in the data, active means normalized growth mostly below about 0.91 (no sharp cut-off); inconclusive means no clear call, values can overlap the other calls; inactive means mostly above about 0.92. Some of the results follow.

Assay: chemical genetic growth profiling, strain panel (AID 1159580);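 further: tested at 20 µM; growth read once vehicle control cultures reached saturation at 30 °C; 1 = growth at the plate median or of vehicle wells; lower values mean less growth of the strain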
Details: S. cerevisiae deletion strains, growth OD

Measured: normalized growth

O=c1c(-c2ccc(O)cc2)coc2cc(O)ccc12
inactive: locus YAL013W, strain DEP1, hits give low values 0.964 | locus YAL021C, strain ccr4, hits give low values 0.996 | locus YAL026C, strain drs2, hits give low values 0.983 | locus YAL030W, strain snc1, hits give low values 0.989 | locus YAL040C, strain CLN3, hits give low values 1.01 | locus YBL061C, strain skt5, hits give low values 0.983 | locus YBR009C, strain hhf1, hits give low values 0.97 | locus YBR021W, strain FUR4, hits give low values 0.924 | locus YBR023C, strain chs3, hits give low values 0.978 | locus YBR171W, strain sec66, hits give low values 0.969 | locus YBR229C, strain ROT2, hits give low values 1.01 | locus YBR231C, strain swc5, hits give low values 0.986 | locus YBR279W, strain paf1, hits give low values 0.999 | locus YCL011C, strain gbp2, hits give low values 0.98 | locus YCL016C, strain dcc1, hits give low values 0.977 | locus YCL029C, strain bik1, hits give low values 0.983 | locus YCL061C, strain MRC1 (second series), hits give low values 1.01 | locus YCL061C, strain MRC1, hits give low values 0.975 | locus YCL069W, strain vba3, hits give low values 0.995 | locus YCR088W, strain abp1, hits give low values 0.987 | locus YDL005C, strain med2, hits give low values 0.976 | locus YDL035C, strain GPR1, hits give low values 1.01 | locus YDL040C, strain nat1, hits give low values 0.987 | locus YDL074C, strain BRE1, hits give low values 0.97 | locus YDL101C, strain DUN1, hits give low values 1.01 | locus YDL134C, strain PPH21, hits give low values 1 | locus YDL185W, strain tfp1, hits give low values 0.987 | locus YDL192W, strain arf1, hits give low values 1.01 | locus YDR001C, strain nth1, hits give low values 0.984 | locus YDR069C, strain doa4, hits give low values 0.985 | locus YDR101C, strain arx1, hits give low values 0.964 | locus YDR137W, strain rgp1, hits give low values 1 | locus YDR150W, strain NUM1, hits give low values 0.984 | locus YDR159W, strain sac3, hits give low values 0.974 | locus YDR162C, strain NBP2, hits give low values 1 | locus YDR195W, strain ref2 1.04 | locus YDR297W, strain sur2, hits give low values 0.978 | locus YDR318W, strain mcm21, hits give low values 0.99 | locus YDR334W, strain swr1, hits give low values 1 | locus YDR335W, strain msn5, hits give low values 0.992 | locus YDR363W, strain ESC2, hits give low values 1.01 | locus YDR388W, hits give low values 0.98 | locus YDR392W, strain spt3, hits give low values 0.849 | locus YDR502C, strain sam2, hits give low values 0.951 | locus YEL003W, strain gim4, hits give low values 0.989 | locus YEL037C, strain rad23, hits give low values 0.985 | locus YEL061C, strain CIN8 (second series), hits give low values 0.996 | locus YEL061C, strain CIN8, hits give low values 1.01 | locus YER002W, strain NOP16, hits give low values 0.992 | locus YER015W, strain faa2, hits give low values 0.993 | locus YER016W, strain bim1, hits give low values 0.982 | locus YER110C, hits give low values 0.974 | locus YER111C, strain swi4, hits give low values 0.98 | locus YER155C, strain BEM2 (second series), hits give low values 0.972 | locus YER155C, strain BEM2, hits give low values 0.992 | locus YER167W, strain BCK2, hits give low values 1 | locus YFR010W, strain ubp6, hits give low values 0.982 | locus YGL078C, strain dbp3, hits give low values 0.977 | locus YGL086W, strain mad1, hits give low values 0.969 | locus YGL167C, strain pmr1, hits give low values 0.981 | locus YGL173C, strain kem1, hits give low values 0.971 | locus YGL227W, strain vid30, hits give low values 0.984 | locus YGL240W, strain doc1, hits give low values 0.958 | locus YGL248W, strain PDE1, hits give low values 1.01 | locus YGL253W, strain hxk2, hits give low values 0.956 | locus YGR078C, strain PAC10, hits give low values 0.965 and 1.01 | locus YGR135W, strain pre9, hits give low values 0.957 | locus YGR229C, strain SMI1, hits give low values 0.974 | locus YGR252W, strain gcn5, hits give low values 0.825 | locus YHR013C, strain ard1, hits give low values 0.959 | locus YHR027C, strain rpn1, hits give low values 0.995 | locus YHR030C, strain SLT2, hits give low values 1.01 and 1.02 | locus YHR079C, strain IRE1 (second series), hits give low values 0.993 | locus YHR079C, strain IRE1, hits give low values 0.999 | locus YHR094C, strain hxt1, hits give low values 0.99 | locus YHR129C, strain ARP1, hits give low values 1.01 | locus YHR142W, strain chs7, hits give low values 0.943 | locus YHR200W, strain rpn10, hits give low values 0.979 | locus YIL066C, strain RNR3, hits give low values 1.02 | locus YIL073C, strain SPO22, hits give low values 0.951 | locus YIL125W, strain kgd1, hits give low values 0.988 | locus YIR030C, strain dcg1, hits give low values 0.978 | locus YJL092W, strain hpr5, hits give low values 0.981 | locus YJL095W, strain BCK1 (second series), hits give low values 0.98 | locus YJL095W, strain BCK1, hits give low values 0.977 and 1.03 | locus YJL115W, strain asf1, hits give low values 0.994 | locus YJL129C, strain trk1, hits give low values 0.969 | locus YJL134W, strain LCB3, hits give low values 1.01 | locus YJL154C, strain vps35, hits give low values 0.986 | locus YJL164C, strain tpk1, hits give low values 0.966 | locus YJL166W, strain qcr8, hits give low values 0.963 | locus YJL168C, strain set2, hits give low values 0.99 | locus YJL187C, strain SWE1 (second series), hits give low values 0.987 | locus YJL187C, strain SWE1, hits give low values 0.984 | locus YJR043C, strain POL32, hits give low values 0.994 | locus YJR066W, strain TOR1, hits give low values 0.989 | locus YKL009W, strain mrt4, hits give low values 0.951 | locus YKL068W, hits give low values 1 | locus YKL085W, strain MDH1 (second series), hits give low values 1.01 | locus YKL085W, strain MDH1, hits give low values 1.01 | locus YKL160W, strain elf1, hits give low values 0.971 | locus YKR001C, strain vps1, hits give low values 0.963 | locus YKR026C, strain gcn3, hits give low values 0.976 | locus YKR091W, strain srl3, hits give low values 0.982 | locus YLL001W, strain dnm1, hits give low values 0.945 | locus YLL026W, hits give low values 0.976 | locus YLL041C, strain sdh2, hits give low values 0.986 | locus YLR027C, strain aat2, hits give low values 0.973 | locus YLR039C, strain RIC1, hits give low values 1.05 | locus YLR058C, strain SHM2, hits give low values 1 | locus YLR102C, strain apc9, hits give low values 0.998 | locus YLR113W, strain HOG1, hits give low values 0.933 | locus YLR221C, strain rsa3, hits give low values 0.953 | locus YLR258W, strain gsy2, hits give low values 0.978 | locus YLR262C, strain YPT6 (second series), hits give low values 0.969 | locus YLR262C, strain YPT6, hits give low values 1.09 | locus YLR268W, strain sec22, hits give low values 0.949 | locus YLR320W, strain mms22, hits give low values 0.939 | locus YLR330W, strain CHS5, hits give low values 1 | locus YLR342W, strain FKS1 (second series), hits give low values 0.997 | locus YLR342W, strain FKS1, hits give low values 0.987 | locus YLR357W, strain rsc2, hits give low values 0.941 | locus YLR370C, strain arc18, hits give low values 0.982 | locus YLR371W, strain rom2, hits give low values 0.985 | locus YLR384C, strain iki3, hits give low values 1 | locus YLR418C, strain cdc73, hits give low values 0.888 | locus YML016C, strain PPZ1, hits give low values 1.02 | locus YML032C, strain rad52, hits give low values 0.977 | locus YML120C, strain ndi1, hits give low values 0.991 | locus YML124C, strain tub3, hits give low values 0.98 | locus YMR058W, strain fet3, hits give low values 0.981 | locus YMR078C, strain ctf18, hits give low values 0.979 | locus YMR125W, strain sto1, hits give low values 0.99 | locus YMR129W, hits give low values 0.989 | locus YMR205C, strain PFK2, hits give low values 0.957 | locus YMR223W, strain ubp8, hits give low values 0.978 | locus YMR231W, strain pep5, hits give low values 0.992 | locus YMR307W, strain GAS1, hits give low values 0.951 and 1.01 | locus YNL067W, strain RPL9B, hits give low values 0.966 | locus YNL071W, strain lat1, hits give low values 0.979 | locus YNL128W, strain TEP1, hits give low values 1 | locus YNL153C, strain GIM3, hits give low values 0.982 and 1.04 | locus YNL175C, strain NOP13, hits give low values 0.994 | locus YNL183C, strain NPR1, hits give low values 0.993 | locus YNL197C, strain WHI3, hits give low values 0.979 | locus YNL209W, strain ssb2, hits give low values 0.99 | locus YNL224C, strain SQS1, hits give low values 1 | locus YNL233W, strain BNI4, hits give low values 0.966 | locus YNL248C, strain rpa49, hits give low values 0.97 | locus YNL250W, strain rad50, hits give low values 1.01 | locus YNL271C, strain bni1, hits give low values 0.985 | locus YNL298W, strain CLA4, hits give low values 0.997 | locus YNL307C, strain MCK1, hits give low values 0.97 | locus YNL322C, strain KRE1 (second series), hits give low values 0.966 | locus YNL322C, strain KRE1, hits give low values 1 | locus YNR049C, strain mso1, hits give low values 0.985 | locus YNR052C, strain pop2, hits give low values 0.988 | locus YOL006C, strain TOP1, hits give low values 0.931 | locus YOL012C, strain htz1 0.695 | locus YOL147C, strain pex11, hits give low values 0.982 | locus YOR001W, strain rrp6, hits give low values 1 | locus YOR061W, strain CKA2, hits give low values 1.02 | locus YOR069W, strain VPS5, hits give low values 1.01 | locus YOR070C, strain gyp1, hits give low values 0.982 | locus YOR080W, strain dia2, hits give low values 0.98 | locus YOR083W, strain WHI5 (second series), hits give low values 1.05 | locus YOR083W, strain WHI5, hits give low values 0.945 | locus YOR106W, strain vam3, hits give low values 0.954 | locus YOR136W, strain idh2, hits give low values 0.97 | locus YOR144C, strain elg1, hits give low values 0.985 | locus YOR184W, strain ser1, hits give low values 0.935 | locus YOR231W, strain MKK1, hits give low values 1.03 | locus YOR265W, strain rbl2, hits give low values 0.985 | locus YOR270C, strain vph1, hits give low values 0.913 | locus YOR290C, strain snf2, hits give low values 0.902 | locus YOR316C, strain cot1, hits give low values 0.986 | locus YPL051W, strain arl3, hits give low values 0.988 | locus YPL055C, strain LGE1, hits give low values 0.958 | locus YPL078C, strain atp4, hits give low values 0.956 | locus YPL106C, strain sse1, hits give low values 0.935 | locus YPL240C, strain hsp82, hits give low values 1 | locus YPL241C, strain CIN2, hits give low values 1 | locus YPL256C, strain CLN2, hits give low values 0.992 | locus YPR119W, strain clb2, hits give low values 0.984 | locus YPR141C, strain kar3, hits give low values 0.997 | locus YPR163C, strain tif3, hits give low values 0.982 | locus YPR167C, strain met16, hits give low values 0.984 | strain wtn01, hits give low values 0.953
